# Experimental data reported in PubChem BioAssay AID686979 (National Center for Advancing Translational Sciences (NCATS), 2013).
# The whole screen tested about 420,000 compounds, of which about 50,000 (12%) were called active. Roughly 26% stayed inconclusive and do not appear here. Shown is part of a subset that was picked to be rich in actives. Unmarked numbers belong to inactive results. The call rests on the fitted dose curve; in most records, active means well fitted inhibition curve with a large enough effect; inconclusive means small, poorly fitted or top-dose-only effect; inactive means flat fitted curve, though single readings scatter.
# Test: qHTS for Inhibitors of human tyrosyl-DNA phosphodiesterase 1 (TDP1): qHTS in cells in presence of CPT; further: nearly all actives have a fitted effect of over 55% in size
# Conditions: chicken DT40 Tdp1-/-;hTDP1 cells + 20 nM CPT, ATP luminescence, 48 h; series mostly up to 46.2 µM; activity change, negative = growth inhibition: at the top concentration
# From the text: Human tyrosyl-DNA phosphodiesterase 1 (TDP1) is a novel repair gene, and we propose to use it as a new target for anticancer drug development. TDP1 is not an essential protein, but under treatment with topoisomerase I poison (camptothecin: CPT), TDP1 works as a critical factor for cell survival. To directly identify novel TDP1 inhibitors active in a cellular environment, we have knocked-out the Tdp1 gene in chicken DT40 cells (Tdp1-/-) and generated a complemented counterpart cells that contains a stable transfection of the human TDP1 gene (Tdp1-/-;hTDP1 cells). For the primary screen, Tdp1-/-;hTDP1 cells will be exposed to small molecules in the presence or absence of CPT, and their growth kinetics will be evaluated after 48 hours by measuring ATP activity. […] The hit compounds will then be evaluated in the presence or absence of CPT using Tdp1-/- cells. […] In tertiary assays, biochemical gel-based assays will be used to assess whether the hit compounds specifically target TDP1. To this end, we have screened this cell line against the MLSMR in two primary screens. In one screen we add CPT and in the other we screen in the absence of CPT; this AID represents the screen where CPT was present. NIH Chemical Genomics Center [NCGC] NIH Molecular Libraries Probe Centers Network [MLPCN] MLPCN Grant: MH095538 Assay Submitter (PI): Yves Pommier, NCI
# DT40-hTDP1 cells with 20 nM Camptothecin (add 20 microL of 1 mM CPT stock in 1 L of cell culture medium) were dispensed at 400 cells/5microL/well in tissue culture treated 1536-well white wall/solid bottom assay plates (Greiner Bio-One North America, NC, U.S.A.) using a Multidrop Combi 8 channel dispenser (Thermo Fisher, Waltham, MA, USA). 23 nL compounds and controls were transferred using the pin tool (Kalypsys, San Diego, CA, USA) to the assay plates. The assay plates were then incubated at 37 masculineC for a minimum 48 hr. Three microL of Cell Titer Glo solution was added to the plates and incubated at RT in dark for 30 min. Luminescence was read using ViewLux (Perkin Elmer) with 1 sec exposure slow speed, high gain and 2x binning.
# On the % scale 0 is the no-effect control and ±100 the full control effect; potency means the concentration at half of the fitted maximal effect.
SMILES,"activity change, negative = growth inhibition",Potency
Cn1c(=O)c2c(nc(NCc3ccccc3)n2CC(N)=O)n(C)c1=O,-18%,–
COc1ccc(CCNS(=O)(=O)c2cccc([N+](=O)[O-])c2)cc1,2.66%,–
Cc1csc(-c2coc3cc(O[C@@H]4O[C@H](CO)[C@@H](O)[C@@H](O)[C@H]4O)ccc3c2=O)n1,8.48% [at 9.04 µM],–
O=C(Nc1c2c(nc3ccccc13)CCCC2)c1ccccc1Br,0.399%,–
N#CC1(NC(=O)COC(=O)Cc2n[nH]c(=O)c3ccccc23)CCCCC1,-2.98%,–
COc1cc(C=NC2CCCCC2)ccc1O,–,inactive
COC(=O)c1ccc(-c2nc3cc(NC(C)=O)ccc3o2)cc1,-5.85%,–
COc1ccc(C2=CC(c3ccccc3Cl)n3nc(-c4ccc(Cl)cc4)nc3N2)cc1 (stereo not given),–,inactive
CC(C)(C)c1cc[n+](-c2[nH]c(=O)sc2/C=N/N=C(\[O-])c2ccccc2)cc1,-15.9%,–
O=C(O)c1ccc([N+](=O)[O-])cc1Sc1ccsc1,-11.6%,–
CS(=O)(=O)N1CCN(C(=O)Cc2ccccc2)CC1,-4.66%,–
Cc1nnc(SCC(=O)N2CCc3ccccc32)n1-c1ccccc1,7.14%,–
CC(=O)Nc1c(-c2ccc(C)cc2)nc2ccc(Cl)cn12,8.94%,–
O=C1NCCn2nc3ccccc3c21,-1.79%,–
COc1ccc(CNC(=O)CC2Oc3ccc(C)cc3NC2=O)cc1 (stereo not given),-7.07%,–
CC(=O)c1cccc(NC(=O)c2nc(-c3ccccc3)n(-c3cccc(C)c3)n2)c1,–,16.4 µM (active)
Cc1cccc(C(=O)NCCCN(C)CCCNC(=O)c2cccc(C)c2)c1,2%,–
COCCn1c(CN2CCC(Cc3ccccc3)CC2)nc2c1c(=O)n(C)c(=O)n2C,–,8.2 µM (active)
C=CCOc1ccc(C(=O)Nc2ccccc2C(=O)N2CCCC2)cc1,-1.88%,–
CN(Cc1ccccc1Cl)C(=O)C1CCC(=O)N(CCc2cccc(F)c2)C1 (stereo not given),-24%,–
O=C(Nc1c2c(nn1-c1ccccc1)CS(=O)(=O)C2)C1CCCC1,-6.01%,–
Cc1cc(C)c2nc(SCC(=O)N(C)C3CCS(=O)(=O)C3)cc(C)c2c1 (stereo not given),–,23.1 µM (active)

SMILES,"activity change, negative = growth inhibition",Potency
CN(Cc1ccccc1)C(=O)c1ccc(NC2=NC3CS(=O)(=O)CC3S2)cc1 (stereo not given),2.81%,–
Cc1cc(-c2ccnc(-n3ncc(C(=O)NCCc4ccncc4)c3C)n2)c(C)s1,-1.95% [at 9.04 µM],–
Cn1c(C(=O)NCCc2ccsc2)cc2c(=O)n(C)c3ccccc3c21,–,18.4 µM (active)
O=C(c1ccco1)N1CCN(c2cccc(Cl)c2)CC1,-25.2%,–
Cn1ncc(Br)c1C(=O)NC1CCCC1,-11.4%,–
CCc1ccccc1NS(=O)(=O)c1ccc2nc(-c3ccccc3)[nH]c2c1,–,20.6 µM (active)
CCOC(=O)N1CCN(S(=O)(=O)N2CCCC(C(=O)NCCCN3CCC(C)CC3)C2)CC1 (stereo not given),2.67%,–
CCOC(=O)C1=C(CSc2nccn2C)NC(=O)NC1c1ccc(OC)cc1 (stereo not given),-2.12%,–
CC(C)c1cccc(C(C)C)c1Nc1cn[nH]c1,–,14.6 µM (active)
COc1ccccc1NC(=O)c1ccc2nc(N3C(=O)CCC3=O)sc2c1,-8.2%,–
COc1cc(F)ccc1-c1cc(C(=O)NCC2CCCCC2)[nH]n1,-24.6%,–
Cn1c(SCC(=O)Nc2ccc(N3CCOCC3)cc2)nnc1C(F)(F)F,-0.589%,–
CC(OC(=O)c1ccc(Cl)cc1O)C(=O)NCCC1=CCCCC1 (stereo not given),-9.5%,–
CN(C)CCOc1cccc(Br)c1,3.6%,–
O=C(CCNC(=O)Cn1ccc2ccccc2c1=O)NCCC1=CCCCC1,2.96%,–
COc1cc2ccccc2cc1C(=O)Nc1ccc(N2CCOCC2)cc1,-6.18%,–
COc1ccccc1N(CC(=O)Nc1c(C)n(C)n(-c2ccccc2)c1=O)S(=O)(=O)c1ccccc1,-1.58%,–
CC(=O)c1cccc(-c2ccc(CN3C(CC(C)C)C(=O)N(Cc4cn(CC5CCCCC5)nn4)CCS3(=O)=O)cc2)c1 (stereo not given),–,20.6 µM (active)
COc1ccc(F)cc1C(=O)COC(=O)c1n[nH]c(=O)c2ccccc12,-1.47%,–
C[C@H](NS(=O)(=O)c1ccc(Cl)cc1)C(=O)OCC(=O)N1CCOCC1,-9.84%,–
CSc1nc2ccccc2cc1/C=C(\C#N)c1ccc(Cl)cc1Cl,-10.7%,–
Cn1c(CC(=O)Nc2ccc(F)cc2)nnc1SCC(=O)NC1CCCCC1,2.42%,–

SMILES,"activity change, negative = growth inhibition",Potency
Cc1ccc(O)c(NC(=O)c2cc(-c3ccco3)on2)c1,6.69%,–
C=CCNC(=O)COc1coc(CN2CCN(Cc3ccccc3)CC2)cc1=O,2.71%,–
CCCCN(C)c1ccc([N+](=O)[O-])cc1,-24.4%,–
O=C(Nc1ccc(Cl)cc1)c1csc([C@@H]2O[C@H](CO)[C@H](O)[C@H](O)[C@H]2O)n1,-10.8%,–
Cc1cccc(NC(=O)C2CCCN2S(=O)(=O)c2cccc3nsnc23)c1C (stereo not given),-20.7%,–
Cn1c(=O)c2sccc2n(Cc2ccc(Br)cc2)c1=O,4.25%,–
O=C(CN1C(=O)CC(c2ccccc2)S(=O)(=O)c2ccccc21)NC1CCCC1 (stereo not given),-12.7%,–
N#CCC(=O)N/N=C/c1ccc(SCC(=O)Nc2ccccc2)o1,-23.9%,–
COc1ccccc1CNS(=O)(=O)c1c(C)[nH]c(C)c1C(=O)N1CCCCC1,-24.2%,–
COc1ccccc1C(=O)OCC(=O)NCCNC(=O)COC(=O)c1ccccc1OC,4.02%,–
O=C(NC1CC1)C(Cc1ccccc1)NS(=O)(=O)c1ccccc1F (stereo not given),–,16.4 µM (active)
Cc1ccc(Oc2cnn(-c3ccccc3)c(=O)c2Br)cc1,-24%,–
CCCCCc1c(Cc2ccccc2)ncn1CCc1ccccc1OC,–,2.59 µM (active)
CCOc1ccc(NC(=O)Cn2c(C)ccc(C#N)c2=O)cc1,-0.0068%,–
O=S(=O)(ON(c1ccccc1)S(=O)(=O)c1ccccc1)c1ccccc1,3.88%,–
CCOC(=O)c1cnc(SCC(=O)Nc2ccccc2C(=O)OC)nc1N,–,16.4 µM (active)
CS(=O)(=O)N(Cc1ccccc1Cl)c1ccc(C(=O)NCc2cccnc2)cc1,–,23.1 µM (active)
COc1cc(CN(C(=O)c2ccccc2Br)c2ccccn2)cc(OC)c1OC,–,18.4 µM (active)
COc1ccc(-n2c(C)nc3c(cnn3-c3ccc(F)cc3)c2=O)cc1,–,23.1 µM (active)
O=C(Nc1cccc2cccnc12)c1cccc(Cl)c1,-16.5%,–
CCCNC(=S)N1CCC(NC(=O)c2ccc(OC)cc2)CC1,-5.72%,–
